In PubChem BioAssay (NCATS):
Inconclusive results are not listed. Where a call stands in place of a potency, no number is given. Values without a mark were called inactive. Calls of active or inactive are those of the source. Calls follow the shape of the dose curve; as a rule, active = well fitted curve in the direction sought with a large enough effect; inconclusive = small, poorly fitted or top-dose-only effect, or another doubt; inactive = no such curve, though single readings can be large; an effect the other way counts as inactive or inconclusive.

What was measured:
C33A = test: Primary qHTS to identify gynecologic anti-cancer compounds using libraries of approved drugs and bioactive compounds (AID 1345084); details: Gynecologic cancer cell panel viability, ATPlite luminescence, 48 h; series mostly up to 57.5 µM; also: nearly all actives have a fitted effect of over 55% in size
Procedure, shortened: (§1)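 Measured: luminescence after ATPlite addition (15 min, RT). Exposure: 48 h, 37 C, 5% CO2.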

CAOV3 = test: as above; details: Gynecologic cancer cell panel viability, ATPlite luminescence, 48 h; series mostly up to 57.5 µM
Procedure, shortened: as §1

HeLa = test: as above; details: Gynecologic cancer cell panel viability, ATPlite luminescence, 48 h; series mostly up to 57.5 µM
Procedure, shortened: as §1

Hek293T = test: as above; details: Gynecologic cancer cell panel viability, ATPlite luminescence, 48 h, control line for the selectivity index; series mostly up to 57.5 µM
Procedure, shortened: as §1

JEG-3 = test: as above; details: Gynecologic cancer cell panel viability, ATPlite luminescence, 48 h; series mostly up to 57.5 µM
Procedure, shortened: as §1

OV90 = test: as above; details: Gynecologic cancer cell panel viability, ATPlite luminescence, 48 h; series mostly up to 57.5 µM
Procedure, shortened: as §1

SKOV3 = test: as above; details: Gynecologic cancer cell panel viability, ATPlite luminescence, 48 h; series mostly up to 57.5 µM
Procedure, shortened: as §1

Tov-21-G = test: as above; details: Gynecologic cancer cell panel viability, ATPlite luminescence, 48 h; series mostly up to 57.5 µM
Procedure, shortened: as §1

Tov112D = test: as above; details: Gynecologic cancer cell panel viability, ATPlite luminescence, 48 h; series mostly up to 57.5 µM
Procedure, shortened: as §1

CASKI = test: as above; details: Gynecologic cancer cell panel viability, ATPlite luminescence, 48 h; series mostly up to 57.5 µM
Procedure, shortened: as §1

Es-2 = test: as above; details: Gynecologic cancer cell panel viability, ATPlite luminescence, 48 h; series mostly up to 57.5 µM
Procedure, shortened: as §1

PA-1 = test: as above; details: Gynecologic cancer cell panel viability, ATPlite luminescence, 48 h; series mostly up to 57.5 µM
Procedure, shortened: as §1

[1] = Drug repurposing screens with cells derived from glioblastoma tumor samples (AID 1345199); details: GBM patient neurospheres viability, ATP luminescence, 48 h; also: nearly all actives have a fitted effect of over 40% in size
Procedure, shortened: (§2)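 Primary testing used CD133+ neurospheres from four GBM patients, seven concentrations, 48 h exposure and ATP-based viability; confirmation added three slower-growing patient lines.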

astro = test: as above; details: viability, ATP luminescence, 48 h; series mostly up to 91.6 µM
Procedure, shortened: as §2
Potency is read from the fitted curve at half-maximal effect.

Compound: Cc1ccc(NC(=O)c2ccc(CN3CC[C@H](N(C)C)C3)c(C(F)(F)F)c2)cc1Nc1nccc(-c2cncnc2)n1
- Potency (C33A): inactive
- Potency (CAOV3): inactive
- Potency (HeLa): inactive
- Potency (Hek293T): inactive
- Potency (JEG-3): inactive
- Potency (OV90): 5.01 µM (active)
- Potency (SKOV3): inactive
- Potency (Tov-21-G): inactive
- Potency (Tov112D): inactive

Compound: CC(=O)O[C@@H]1[C@H](O[C@@H]2O[C@@H](CO)[C@H](O)[C@H]2O)[C@@H](O[C@@H]2O[C@@H](C)[C@H](O[C@@H]3OC[C@@H](O)[C@H](O)[C@H]3O)[C@@H](O)[C@H]2O)[C@H](OC(=O)[C@]23CCC(C)(C)C[C@H]2C2=CCC4[C@@]5(C)CC[C@H](O[C@@H]6O[C@H](C(=O)O)[C@@H](O)[C@H](O)[C@H]6O[C@@H]6O[C@H](CO)[C@H](O)[C@H](O)[C@H]6O)[C@@](C)(C=O)C5CC[C@@]4(C)[C@]2(C)CC3)O[C@@H]1C (some centres not stated)
- activity change, negative = cytotoxicity (C33A): 4.84% [at 6.55 µM]
- activity change, negative = cytotoxicity (CASKI): 4.57% [at 6.55 µM]
- activity change, negative = cytotoxicity (Es-2): 4.09% [at 6.55 µM]
- activity change, negative = cytotoxicity (HeLa): 11.1% [at 6.55 µM]
- activity change, negative = cytotoxicity (Hek293T): 2.65% [at 6.55 µM]
- activity change, negative = cytotoxicity (JEG-3): 11.6% [at 6.55 µM]
- activity change, negative = cytotoxicity (OV90): 12.8% [at 6.55 µM]
- activity change, negative = cytotoxicity (PA-1): 11.1% [at 6.55 µM]
- activity change, negative = cytotoxicity (SKOV3): 0% [at 6.55 µM]
- activity change, negative = cytotoxicity (Tov-21-G): 4.85% [at 6.55 µM]
- activity change, negative = cytotoxicity (Tov112D): 12.7% [at 6.55 µM]

Compound: Nc1ncnc2c1nc(N)n2[C@@H]1O[C@H](CO)[C@@H](O)[C@H]1O
- Potency (C33A): 3.55 µM (active)
- Potency (CASKI): 3.16 µM (active)
- Potency (Es-2): 3.16 µM (active)
- Potency (HeLa): 5.01 µM (active)
- Potency (Hek293T): 7.94 µM (active)
- Potency (JEG-3): 15.8 µM (active)
- Potency (OV90): 3.55 µM (active)
- Potency (PA-1): 4.47 µM (active)
- Potency (SKOV3): 3.16 µM (active)
- Potency (Tov-21-G): 3.16 µM (active)
- Potency (Tov112D): 3.55 µM (active)

Compound: CC1(C)CC(NC(=O)C(=O)Nc2ccc(Br)cc2)CC(C)(C)N1
- Potency (C33A): inactive
- Potency (CAOV3): inactive
- Potency (HeLa): 14.1 µM (active)
- Potency (JEG-3): inactive
- Potency (OV90): inactive

Compound: Cc1nc(NC(=O)N2CCCC2C(N)=O)sc1-c1csc(C(C)(C)C)n1 (configuration not stated)
- Potency (C33A): inactive
- Potency (CAOV3): inactive
- Potency (Es-2): inactive
- Potency (Hek293T): inactive
- Potency (JEG-3): inactive
- Potency (OV90): inactive
- Potency (SKOV3): 3.16 µM (active)
- Potency (Tov-21-G): inactive
- Potency (Tov112D): inactive

Compound: COc1cc2nc(N3CCC(N4CCCCC4)CC3)nc(NC3CCCCCC3)c2cc1OC
- Potency (C33A): 25.1 µM (active)
- Potency (CAOV3): 7.08 µM (active)
- Potency (OV90): 22.4 µM (active)
- Potency (SKOV3): 22.4 µM (active)

Compound: C/C=C1\[C@H](O[C@@H]2O[C@H](CO)[C@@H](O)[C@H](O)[C@H]2O)OC=C2C(=O)OCCc3ccc(O)c(c3)Oc3ccc(cc3)CCOC(=O)C[C@H]21
- Potency (C33A): inactive
- Potency (CAOV3): inactive
- Potency (Es-2): inactive
- Potency (HeLa): inactive
- Potency (Hek293T): inactive
- Potency (OV90): inactive
- Potency (PA-1): inactive
- Potency (Tov-21-G): inactive
- Potency (Tov112D): inactive

Compound: COc1c2ccoc2cc2oc(CO[C@@H]3O[C@H](CO)[C@@H](O)[C@H](O)[C@H]3O)cc(=O)c12
- Potency (C33A): inactive
- Potency (CASKI): inactive
- Potency (Es-2): inactive
- Potency (HeLa): inactive
- Potency (Hek293T): inactive
- Potency (JEG-3): inactive
- Potency (OV90): inactive
- Potency (PA-1): inactive
- Potency (SKOV3): inactive
- Potency (Tov-21-G): inactive
- Potency (Tov112D): inactive

Compound: COc1c2c(c(C)c3c1C(=O)OC3)OC1(C)CC(O)C34OC(OC)(CC(OC(C)=O)C3(C)C1C2)OC4(C)C (configuration not stated)
- Potency (C33A): inactive
- Potency (CASKI): inactive
- Potency (Es-2): inactive
- Potency (HeLa): inactive
- Potency (Hek293T): inactive
- Potency (JEG-3): inactive
- Potency (OV90): inactive
- Potency (PA-1): inactive
- Potency (SKOV3): inactive
- Potency (Tov-21-G): inactive
- Potency (Tov112D): inactive

Compound: Cc1ccc(S(=O)(=O)c2ccc([N+](=O)[O-])o2)cc1
- Potency (C33A): 11.2 µM (active)
- Potency (CAOV3): 11.2 µM (active)
- Potency (Es-2): 8.91 µM (active)
- Potency (Hek293T): 8.91 µM (active)
- Potency (PA-1): 14.1 µM (active)
- Potency (SKOV3): 25.1 µM (active)
- Potency (Tov-21-G): 7.94 µM (active)

Compound: C[C@]12C[C@@H](O)[C@@H]3C[C@@]1(O[C@@H]1O[C@H](CO)[C@@H](O)[C@H](O)[C@H]1O)[C@]3(COC(=O)c1ccccc1)C(=O)O2
- Potency (C33A): inactive
- Potency (CASKI): inactive
- Potency (Es-2): inactive
- Potency (HeLa): inactive
- Potency (Hek293T): inactive
- Potency (JEG-3): inactive
- Potency (OV90): inactive
- Potency (PA-1): inactive
- Potency (SKOV3): inactive
- Potency (Tov-21-G): inactive
- Potency (Tov112D): inactive

Compound: CC(=O)O[C@H]1C(=O)[C@@]2(C)[C@H]([C@H](OC(=O)c3ccccc3)[C@]3(O)C[C@H](OC(=O)[C@H](O)[C@@H](NC(=O)c4ccccc4)c4ccccc4)C(C)=C1C3(C)C)[C@]1(OC(C)=O)CO[C@@H]1C[C@@H]2O
- activity change, negative = cytotoxicity (C33A): -4.13% [at 11.6 µM]
- activity change, negative = cytotoxicity (CAOV3): -17.1% [at 11.6 µM]
- Potency (Es-2): 0.126 µM (active)
- Potency (HeLa): 0.0316 µM (active)
- activity change, negative = cytotoxicity (OV90): -15.2% [at 11.6 µM]
- activity change, negative = cytotoxicity (SKOV3): 0% [at 11.6 µM]
- activity, negative = cell killing ([1]; at 45.9 µM (top of the series), tumour line B): -12.5%
- Potency ([1]; tumour line A): 31.6 µM (active)
- Potency ([1]; tumour line D): 0.1 µM (active)
- Potency (astro): 39.8 µM (active)

Compound: O=C(O)/C=C/c1ccc(-c2ccc(O)c(C34CC5CC(CC(C5)C3)C4)c2)cc1
- Potency (C33A): 1.58 µM (active)
- Potency (CASKI): 1.78 µM (active)
- Potency (Es-2): 0.631 µM (active)
- Potency (HeLa): 8.91 µM (active)
- Potency (Hek293T): 2 µM (active)
- Potency (JEG-3): 2.82 µM (active)
- Potency (OV90): 10 µM (active)
- Potency (PA-1): 2.24 µM (active)
- Potency (SKOV3): 0.631 µM (active)
- Potency (Tov-21-G): 0.794 µM (active)
- Potency (Tov112D): 1.41 µM (active)

Compound: OC/C=C/C=C/[C@H]1Cc2cc(O)cc(O)c2O1
- Potency (C33A): inactive
- Potency (CASKI): inactive
- Potency (Es-2): inactive
- Potency (HeLa): inactive
- Potency (Hek293T): inactive
- Potency (JEG-3): inactive
- Potency (OV90): inactive
- Potency (PA-1): inactive
- Potency (SKOV3): inactive
- Potency (Tov-21-G): inactive
- Potency (Tov112D): inactive

Compound: COc1ccc(CC2NCCc3c2[nH]c2ccc(C)cc32)cc1OC (configuration not stated)
- Potency (C33A): inactive
- Potency (CASKI): inactive
- Potency (Es-2): inactive
- Potency (HeLa): inactive
- Potency (Hek293T): inactive
- Potency (JEG-3): inactive
- Potency (OV90): inactive
- Potency (PA-1): inactive
- Potency (SKOV3): inactive
- Potency (Tov-21-G): inactive
- Potency (Tov112D): inactive

Compound: CN(C)C(=O)NC1CCC(CCN2CCN(c3cccc(Cl)c3Cl)CC2)CC1 (configuration not stated)
- activity change, negative = cytotoxicity (C33A): 1.34% [at 11.6 µM]
- activity change, negative = cytotoxicity (CASKI): 13.5% [at 11.6 µM]
- activity change, negative = cytotoxicity (Es-2): 5.23% [at 11.6 µM]
- activity change, negative = cytotoxicity (HeLa): -0.835% [at 11.6 µM]
- activity change, negative = cytotoxicity (Hek293T): 12% [at 11.6 µM]
- activity change, negative = cytotoxicity (JEG-3): 8.74% [at 11.6 µM]
- activity change, negative = cytotoxicity (OV90): 0.264% [at 11.6 µM]
- activity change, negative = cytotoxicity (PA-1): 1.34% [at 11.6 µM]
- activity change, negative = cytotoxicity (SKOV3): 0.966% [at 11.6 µM]
- activity change, negative = cytotoxicity (Tov-21-G): 4.37% [at 11.6 µM]
- activity change, negative = cytotoxicity (Tov112D): 2.02% [at 11.6 µM]
